From PubChem BioAssay (NCATS)
Inconclusive results are not listed. Active and inactive are the calls of the source. Unless noted, the call rests on the fitted dose curve; in most records, active means well fitted curve in the direction sought with a large enough effect; inconclusive means small, poorly fitted or top-dose-only effect, or another doubt; inactive means no such curve, though single readings can be large; an effect the other way counts as inactive or inconclusive.

What was measured:
[1] = qHTS for Inhibitors of the Functional Ribonucleoprotein Complex (vRNP) of Lassa (LASV) Arenavirus: LASV Primary Screen - GLuc reporter signal (AID 1347082; calls by dose curve; tested in HEK293 reporter line; further: series mostly up to about 57 µM; nearly all actives have a fitted effect of over 60% in size)
[2] = qHTS for Inhibitors of the Functional Ribonucleoprotein Complex (vRNP) of Lassa (LASV) Arenavirus: Viability assay - alamar blue signal for LASV Primary Screen (AID 1347083; calls by dose curve; tested in HEK293 reporter line; further: series mostly up to about 57 µM; nearly all actives have a fitted effect of over 80% in size)
[3] = qHTS for Inhibitors of the Functional Ribonucleoprotein Complex (vRNP) of Lymphocytic Choriomeningitis Arenaviruses (LCMV): Viability assay - alamar blue signal for LCMV Primary Screen (AID 1347085; calls by dose curve; tested in HEK293 reporter line; further: series mostly up to about 57 µM; nearly all actives have a fitted effect of over 80% in size)
[4] = target: Nucleoprotein (Lymphocytic choriomeningitis virus (strain Armstrong)) (UniProt P09992); assay: qHTS for Inhibitors of the Functional Ribonucleoprotein Complex (vRNP) of Lymphocytic Choriomeningitis Arenaviruses (LCMV): LCMV Primary Screen - GLuc reporter signal (AID 1347086; calls by dose curve; further: series mostly up to about 57 µM; nearly all actives have a fitted effect of over 70% in size)
Nucleoprotein (Lymphocytic choriomeningitis virus (strain Armstrong)), sequence (P09992 whole entry, looked up): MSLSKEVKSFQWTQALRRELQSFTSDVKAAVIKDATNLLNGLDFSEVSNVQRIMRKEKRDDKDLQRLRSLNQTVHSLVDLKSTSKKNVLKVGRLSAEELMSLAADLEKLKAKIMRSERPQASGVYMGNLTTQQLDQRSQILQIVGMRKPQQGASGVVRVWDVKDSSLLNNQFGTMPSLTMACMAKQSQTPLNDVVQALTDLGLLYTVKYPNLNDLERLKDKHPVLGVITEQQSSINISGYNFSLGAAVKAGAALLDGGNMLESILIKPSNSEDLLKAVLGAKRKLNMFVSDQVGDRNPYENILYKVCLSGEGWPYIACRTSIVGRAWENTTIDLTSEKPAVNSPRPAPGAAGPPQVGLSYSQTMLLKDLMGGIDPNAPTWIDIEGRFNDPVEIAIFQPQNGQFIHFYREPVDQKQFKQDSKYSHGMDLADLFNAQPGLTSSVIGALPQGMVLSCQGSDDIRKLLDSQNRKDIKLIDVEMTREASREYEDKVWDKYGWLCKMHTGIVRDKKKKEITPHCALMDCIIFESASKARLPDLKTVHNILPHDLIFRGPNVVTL

[5] = qHTS of pediatric cancer cell lines to identify multiple opportunities for drug repurposing: Primary screen for TC32 cells (AID 1347089); further: nearly all actives have a fitted effect of over 60% in size
Method in brief: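 A viability screen of TC32 cells was run over 48 h, with primary MIPE doses spanning 0.78 nM–46 µM and NPC doses 0.59 nM–46 µM. ATP luminescence (CellTiter-Glo) served as the read-out.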

[6] = qHTS of pediatric cancer cell lines to identify multiple opportunities for drug repurposing: Primary screen for DAOY cells (AID 1347090); further: series mostly up to about 46 µM; nearly all actives have a fitted effect of over 55% in size
Method in brief: (§1)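 Viability measured as metabolically active cells via CellTiter-Glo luminescence following 48 hours of compound exposure, 11-point dilutions in confirmatory testing. 500-1,000 cells/well plated 5 hours before dosing; controls were DMSO and 2.3 µM bortezomib.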

[7] = qHTS of pediatric cancer cell lines to identify multiple opportunities for drug repurposing: Primary screen for SJ-GBM2 cells (AID 1347091); further: potency means the concentration at half of the fitted maximal effect
Method in brief: as §1

[8] = qHTS of pediatric cancer cell lines to identify multiple opportunities for drug repurposing: Primary screen for A673 cells (AID 1347092); further: nearly all actives have a fitted effect of over 45% in size
Method in brief: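 Titration-based qHTS on A673 cells: MIPE compounds spanned 11 points (0.78 nM to 46 µM final), NPC compounds 8 points (0.59 nM to 46 µM final). Viability after 48 h was measured by ATP luminescence.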

[9] = qHTS of pediatric cancer cell lines to identify multiple opportunities for drug repurposing: Primary screen for SK-N-MC cells (AID 1347093); further: series mostly up to about 46 µM
Method in brief: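 Metabolically active cells were quantified by ATP-dependent luminescence (CellTiter-Glo, 15 min at room temperature) following 48 h treatment. Cells had been plated at 500-1,000 per well and settled for 5 h beforehand.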

[10] = qHTS of pediatric cancer cell lines to identify multiple opportunities for drug repurposing: Primary screen for BT-37 cells (AID 1347094); further: series mostly up to about 57 µM
Method in brief: (§2)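 Cells seeded at 500-1,000 cells/well in growth media, rested 5 hours at 37 degrees C, 5% CO2, then dosed; MIPE compounds at 11-point (from 0.78 nM) and NPC at 8-point (from 0.59 nM) final concentrations. Viability by CellTiter-Glo luminescence after 48 hours.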

[11] = qHTS of pediatric cancer cell lines to identify multiple opportunities for drug repurposing: Primary screen for NB-EBc1 cells (AID 1347095); further: potency means the concentration at half of the fitted maximal effect
Method in brief: as §2

[12] = qHTS of pediatric cancer cell lines to identify multiple opportunities for drug repurposing: Primary screen for U-2 OS cells (AID 1347096); further: nearly all actives have a fitted effect of over 50% in size
Method in brief: (§3)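 Viability after 48 h compound treatment at 37C, 500-1,000 cells/well, read as ATP luminescence with CellTiter-Glo. Primary screens used 11-point (MIPE, 0.78 nM-46 µM) or 8-point (NPC, 0.59 nM-46 µM) final concentrations; follow-up screens used 11-point dilutions.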

[13] = qHTS of pediatric cancer cell lines to identify multiple opportunities for drug repurposing: Primary screen for Saos-2 cells (AID 1347097); further: nearly all actives have a fitted effect of over 40% in size
Method in brief: as §2

[14] = qHTS of pediatric cancer cell lines to identify multiple opportunities for drug repurposing: Primary screen for NB1643 cells (AID 1347099); further: nearly all actives have a fitted effect of over 50% in size; further: potency means the concentration at half of the fitted maximal effect
Method in brief: as §2

[15] = qHTS of pediatric cancer cell lines to identify multiple opportunities for drug repurposing: Primary screen for LAN-5 cells (AID 1347100); further: potency means the concentration at half of the fitted maximal effect
Method in brief: as §3

[16] = qHTS of pediatric cancer cell lines to identify multiple opportunities for drug repurposing: Primary screen for BT-12 cells (AID 1347101); further: nearly all actives have a fitted effect of over 25% in size
Method in brief: (§4)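 Cells (500-1,000/well) rested 5 h, then received compounds for 48 h; metabolically active cells were measured by CellTiter-Glo luminescence. Final concentrations spanned up to 46 µM (MIPE, 11-point) or 0.59 nM-46 µM (NPC, 8-point) in primary screens, 11-point in follow-ups.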

[17] = qHTS of pediatric cancer cell lines to identify multiple opportunities for drug repurposing: Primary screen for Rh18 cells (AID 1347102); further: nearly all actives have a fitted effect of over 65% in size
Method in brief: as §3

[18] = qHTS of pediatric cancer cell lines to identify multiple opportunities for drug repurposing: Primary screen for SK-N-SH cells (AID 1347098);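 further: DMSO served as neutral control and bortezomib at 2.3 µM as positive control; nearly all actives have a fitted effect of over 65% in size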
Method in brief: as §4

Measured: Potency

CN1CCC(O)(c2ccc(F)cc2)C(C(=O)c2ccc(F)cc2)C1 (stereo unspecified)
not listed: [18]
inactive: all other assays above

C=CCC1(C(C)CC)C(=O)NC(=O)NC1=O (stereo unspecified)
not listed: [18]
inactive: all other assays above

C[C@@H]1CC2=CC(=O)CC[C@@H]2[C@H]2CC[C@@]3(C)[C@@H](CC[C@]3(C)O)[C@@H]21
not listed: [16]
inactive: all other assays above

CN1CC[C@]23c4c5ccc(O)c4O[C@H]2[C@@H](O)C=C[C@H]3[C@H]1C5
not listed: [8] | [9] | [13] | [14] | [16] | [18]
inactive: all other assays above

COP(=S)(OC)Oc1ccc(SC)c(C)c1
not listed: [7]
inactive: all other assays above

C[C@@H](N)[C@@H](O)c1ccccc1
not listed: [7]
inactive: all other assays above

NC1=NC(=O)C(c2ccccc2)O1 (stereo unspecified)
not listed: [7]
inactive: all other assays above

NNc1ccccc1
not listed: [15]
inactive: all other assays above

O=C(O)c1ccc(=O)[nH]c1
not listed: [7]
inactive: all other assays above

Clc1cccc(SC2CCNCC2)n1
not listed: [9]
inactive: all other assays above

C[C@]12CCC(=O)C=C1CC[C@@H]1[C@@H]2CC[C@]2(C)C(=O)CC[C@@H]12
inactive: all assays above

COc1cc(OC)c(OC)cc1C=O
not listed: [9]
inactive: all other assays above

COc1cc(CCN)cc(OC)c1OC
not listed: [18]
inactive: all other assays above

COP(=S)(OC)SCN1C(=O)c2ccccc2C1=O
not listed: [6] | [7] | [8] | [9] | [13] | [14]
inactive: all other assays above

C[C@]12CC[C@@H]3c4ccc(OC(=O)N(CCCl)CCCl)cc4CC[C@H]3[C@@H]1CC[C@@H]2OP(=O)(O)O
not listed: [7] | [11] | [13]
inactive: all other assays above

O=C1CN(/N=C/c2ccc([N+](=O)[O-])o2)C(=O)N1
inactive: [1] | [2] | [4]

CN1C(=O)COc2c(C(=O)NC3CN4CCC3CC4)cc(Cl)cc21 (stereo unspecified)
not listed: [7]
inactive: all other assays above

O=c1c(C2CC(c3ccc(-c4ccc(Br)cc4)cc3)Cc3ccccc32)c(O)sc2ccccc12 (stereo unspecified)
active: [7] 11.9 µM | [11] 7.5 µM | [14] 10.6 µM | [15] 10.6 µM
inactive: [1] | [2] | [3] | [4] | [5] | [8] | [12] | [17]
